This is an account of results in PubChem BioAssay.

The target in this assay is Fibroblast growth factor 10 (Homo sapiens) (UniProt O15520). Kind of assay: FGF10 binders on small-molecule microarrays, primary screen, biochemical, small-molecule microarray, 635 nm fluorescence (AID 1102). Particulars: FGF10 binding, fluorescence 635 nm, higher = more signal.
Sequence of Fibroblast growth factor 10 (Homo sapiens) (O15520 whole entry, looked up): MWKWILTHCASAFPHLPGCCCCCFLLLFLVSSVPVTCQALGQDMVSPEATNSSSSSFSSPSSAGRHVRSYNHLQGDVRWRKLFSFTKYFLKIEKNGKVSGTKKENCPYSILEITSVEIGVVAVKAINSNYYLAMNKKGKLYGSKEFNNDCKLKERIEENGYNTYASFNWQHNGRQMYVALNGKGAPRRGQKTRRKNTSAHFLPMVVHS
Molecule `COc1cc2c(cc1O)C(C)N(Cc1ccc([N+](=O)[O-])o1)CC2` (stereo not given) registered a composite z-score of 0.675.
For `COCCOC(=O)N1C(=O)[C@@]2(c3cc(C#Cc4ccc(OC)cc4)ccc31)[C@H](c1ccc(O)cc1)N1[C@H](c3ccccc3)[C@H](c3ccccc3)OC(=O)[C@H]1[C@@H]2C(=O)N1CCCCCCC1`, the composite z-score was 0.506.
`COc1ccc([Si](C)(C)[C@@H]2[C@@H](CC(=O)N(CCO)Cc3ccccc3)O[C@]3(C(=O)N(Cc4cccc(N5C(=O)c6cccc7cccc5c67)c4)c4ccccc43)[C@H]2C)cc1`: the composite z-score was 0.0691.
Molecule `Cc1ccc(S[C@]2(C(=O)O)CC(=O)N(Cc3ccccc3Cl)[C@@H]2c2ccc(CO)cc2I)cc1` showed a composite z-score of -0.054.
Molecule `COC(=O)C1=CC(CCCO)=CC(C2CC2)N(C)C=C1C(=O)OC` (stereo not given) came in with a composite z-score of -0.259.
With `COCCOC(=O)N1C(=O)[C@@]2(c3cc(C#CCC(C(=O)OC)C(=O)OC)ccc31)[C@H](C(=O)N1CCc3cc(OC)c(OC)cc3C1)[C@H]1C(=O)O[C@H](c3ccccc3)[C@H](c3ccccc3)N1[C@@H]2c1ccc(OCCO)cc1`, the composite z-score was determined as 1.24.
`COc1ccc([Si](C)(C)[C@H]2[C@H](CCO)O[C@@]3(C(=O)N(Cc4cccc(N5C(=O)COc6ccccc65)c4)c4ccccc43)[C@@H]2C)cc1` returned a composite z-score of -0.222.
`CN(C)CCCNC(=O)[C@@]1(C)c2ccccc2C(=O)N(Cc2ccccc2)[C@H]1c1ccc(CO)cc1` returned a composite z-score of -0.476.
`COC(=O)c1c2oc(c1C(=O)OC)C(=O)N(Cc1ccccc1)Cc1cn(nn1)C[C@H](Cc1ccccc1)NC(=O)N[C@H](CO)CC2` registered a composite z-score of 0.247.
`[N-]=[N+]=NCc1ccccc1[C@H]1OC(c2ccc(OCCCO)cc2)=N[C@@]1(CCS(=O)(=O)c1ccccc1)C(=O)N1CCCCC1` displayed a composite z-score of 0.644.
